Unmarked numbers belong to inactive results. Inconclusive results are not listed. The source made the active and inactive calls. The call rests on the fitted dose curve; in most records, active means well fitted curve in the direction sought with a large enough effect; inconclusive means small, poorly fitted or top-dose-only effect, or another doubt; inactive means no such curve, though single readings can be large; an effect the other way counts as inactive or inconclusive. Where a SMILES comes first, the peptide text is derived from it.

The target of test [1] is Glutathione peroxidase 1 (Homo sapiens) (UniProt P07203). Briefly: Primary qHTS Assay for Inhibitors of Recombinant Selenoprotein Glutathione Peroxidase 1 (GPX1) (AID 1845191). Further: nearly all actives have a fitted effect of over 65% in size. On activity, negative = inhibition: on the % scale 0 is the no-effect control and ±100 the full control effect. The gist of the method:
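GR-coupled assay: compounds preincubated 30 min at room temperature with GPX1, then reaction started with CHP; final 10 nM GPX1, 1 mM GSH, 0.5 mM CHP, 0.5 mM NADPH, 100 nM GR, 0.01% BSA, pH 7.5 Tris buffer. NADPH fluorescence (340/450 nm) read at 0 and 15 min.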
In general terms: qHTS replaces the single test concentration by a dilution series.

Test [2] has as its target Phospholipid hydroperoxide glutathione peroxidase GPX4 (Homo sapiens) (UniProt P36969). Briefly: Primary qHTS Assay for Inhibitors of Recombinant Selenoprotein Glutathione Peroxidase 4 (GPX4) (AID 1845192). Further: series mostly up to about 50 µM; on the % scale 0 is the no-effect control and ±100 the full control effect; nearly all actives have a fitted effect of over 65% in size. An outline of the steps: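 GR-coupled assay: recombinant GPX4 preincubated 30 min with compound at room temperature; final 200 nM GPX4, 1 mM GSH, 0.5 mM cumene hydroperoxide, 0.5 mM NADPH, 100 nM GR, 0.01% BSA, pH 7.5 Tris. NADPH fluorescence (340/450 nm) read at 0 and 15 min.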

The target in test [3] is Luciferin 4-monooxygenase (Photinus pyralis) (UniProt P08659). Briefly: Primary firefly luciferase (FLuc) qHTS assay for identification of artifact compounds. (AID 1845220). Further: nearly all actives have a fitted effect of over 60% in size.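 On activity change, negative = inhibition: series mostly up to about 54 µM; plate controls were DMSO vehicle for no effect and no enzyme for full effect.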 The gist of the method: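 D-luciferin and ATP (10 uM each, final) in Tris acetate buffer pH 7.6 were incubated with compounds for 15 min at room temperature. The reaction was started with 10 nM Photinus pyralis luciferase and luminescence read after 5 min. Percent inhibition was fitted to a 4-parameter Hill equation.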

A short description of test [4]: Primary fluorescence-based thiol-reactive (MSTI) qHTS assay for identification of artifact compounds. (AID 1845221). Further: nearly all actives have a fitted effect of over 65% in size. Further: potency means the concentration at half of the fitted maximal effect.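 On activity change, negative = thiol reactive: series mostly up to about 54 µM; thiol-reactive compounds lower the probe fluorescence signal.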 An outline of the steps:
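qHTS titration of compound; 4 uM MSTI, PBS pH 7.4, 2% DMSO; 1 h RT, dark; fluorescence 525/598 nm; normalized to Acetyl-MSTI and MSTI; 4-parameter Hill fit.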

Test [5] has as its system Nanoluciferase (engineered Oplophorus gracilirostris luciferase). In words: Primary Nanoluciferase (NLuc) qHTS assay for identification of artifact compounds. (AID 1845222).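 Further: series mostly up to about 54 µM; 0% = DMSO and -100% = no enzyme.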 The gist of the method: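 Diluted conditioned medium from NLuc-expressing S16 cells treated with compounds for 15 min at room temperature, then Nano-Glo substrate added; luminescence read after 5 min. Percent inhibition versus no-enzyme and DMSO controls fitted to 4-parameter Hill equation.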

Chain of Phospholipid hydroperoxide glutathione peroxidase GPX4 (Homo sapiens) (P36969 whole entry, looked up): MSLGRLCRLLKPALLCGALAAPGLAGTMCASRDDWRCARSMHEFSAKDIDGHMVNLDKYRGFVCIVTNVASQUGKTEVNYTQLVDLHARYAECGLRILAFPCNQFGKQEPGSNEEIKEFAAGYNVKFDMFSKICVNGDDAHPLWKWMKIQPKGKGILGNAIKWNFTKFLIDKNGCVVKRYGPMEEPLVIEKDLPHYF
Chain of Glutathione peroxidase 1 (Homo sapiens) (P07203 whole entry, looked up): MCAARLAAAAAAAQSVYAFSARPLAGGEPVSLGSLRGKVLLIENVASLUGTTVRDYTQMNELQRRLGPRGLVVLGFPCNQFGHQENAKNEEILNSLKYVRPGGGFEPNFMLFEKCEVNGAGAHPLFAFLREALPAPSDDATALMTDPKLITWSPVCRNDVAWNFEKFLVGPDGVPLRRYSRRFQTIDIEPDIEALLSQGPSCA

For `CC(=O)O[C@@H]1[C@H](O[C@@H]2OC[C@](O)(CO)[C@H]2O)[C@@H](O[C@@H]2O[C@@H](C)[C@H](O)[C@@H](O[C@@H]3O[C@H](CO)[C@@H](O)[C@H](O)[C@H]3O)[C@H]2O)[C@H](OC(=O)[C@]23CCC(C)(C)C[C@H]2C2=CCC4[C@@]5(C)C[C@H](O)[C@H](O[C@@H]6O[C@H](C(=O)O)[C@@H](O)[C@H](O)[C@H]6O)[C@@](C)(C(=O)O)C5CC[C@@]4(C)[C@]2(C)CC3)O[C@@H]1C` (stereo not given in full), the Potency entry in test [1] and in test [2] was “inactive” throughout. Moreover, the outcome in test [3] was “inactive [at 11.6 µM]”. Further, the activity change, negative = thiol reactive in test [4] was 238% [at 11.5 µM]. Besides, in test [5], the activity, negative = inhibition is 0% [at 11.6 µM].

In the case of `CC[C@H]1OC(=O)[C@H](C)[C@@H](O[C@H]2C[C@@](C)(OC)[C@@H](O)[C@H](C)O2)C(C)[C@@H](O[C@@H]2O[C@H](C)C[C@H](N(C)C)[C@H]2O)[C@](C)(O)C[C@@H](C)CN(C)[C@H](C)[C@@H](O)[C@]1(C)O` (stereo not given in full), the Potency result in test [1], in test [2], in test [3], in test [4] and in test [5] was “inactive” each time.

Regarding `COc1cccc(CN(C(=O)CC(C)(C)C)C2CC(C(=O)N3CCNCC3)N(Cc3ccc4c(c3)OCO4)C2)c1` (stereo not given), the Potency entry in test [1], in test [2], in test [3], in test [4] and in test [5] was “inactive” in each case.

Consider `CC/C=C\C(O)C(O)C1=C(C)C(=O)C2(O1)C(=O)NC(OC)(C(=O)c1ccccc1)C2O` (stereo not given), for which the Potency result in test [1], in test [2], in test [3] and in test [5] was “inactive” throughout. For the same compound, the Potency in test [4] was 4.62 µM (active).

As to `CCC(C)/C=C(C)/C=C/C(=O)C1CCC(O)C(C)(O)C1=O` (stereo not given), the Potency entry in test [1], in test [2], in test [3] and in test [5] was “inactive” throughout. Moreover, the Potency in test [4] is 23.8 µM (active).

For `C/C=C1\[C@H](O[C@@H]2O[C@H](CO)[C@@H](O)[C@H](O)[C@H]2O)OC=C(C(=O)OCCc2ccc(O)cc2)[C@H]1CC(=O)OCCc1ccc(O)cc1`, the Potency result in test [1], in test [2], in test [3], in test [4] and in test [5] was “inactive” each time.

Take `CC(C)=CCC[C@](C)(O[C@@H]1O[C@H](CO[C@@H]2O[C@@H](CO)[C@H](O)[C@H]2O)[C@@H](O)[C@H](O)[C@H]1O)[C@H]1CC[C@]2(C)[C@@H]1[C@H](O)C[C@@H]1[C@@]3(C)CC[C@H](O[C@@H]4O[C@H](CO)[C@@H](O)[C@H](O)[C@H]4O[C@@H]4O[C@H](CO)[C@@H](O)[C@H](O)[C@H]4O)C(C)(C)[C@@H]3CC[C@]12C`: the Potency entry in test [1], in test [2], in test [3], in test [4] and in test [5] was “inactive” in each case.

As to `CC1(C)C[C@H]2C=C(C=O)[C@]3(C(=O)O)C[C@]3(C)[C@H]2C1`, the Potency entry in test [1], in test [2], in test [3] and in test [5] was “inactive” in each case. In addition, in test [4], the Potency is 11.9 µM (active).

As for `O=C(OC[C@H]1O[C@@H](Oc2ccccc2CO)[C@H](O)[C@@H](O)[C@@H]1O)c1ccccc1`, the Potency result in test [1], in test [2], in test [3] and in test [5] was “inactive” each time. Besides, the Potency in test [4] is 10.4 µM (active).

In the case of `CCN1CCN(C(=O)N[C@@H](C(=O)N[C@@H]2C(=O)N3[C@@H]2SC(C)(C)[C@@H]3C(=O)O)c2ccccc2)C(=O)C1=O`, the Potency result in test [1], in test [2], in test [3], in test [4] and in test [5] was “inactive” throughout.

As for `CC(=O)NC(Cc1ccccc1)C(=O)NC(C(=O)O)C(C)C` (stereo not drawn) (Ac-Phe-Val-OH; configuration not given here), the Potency entry in test [1], in test [2], in test [3], in test [4] and in test [5] was “inactive” in each case.

On to `C=C(C)[C@@]1(O)C[C@@]2(C)C(=CC1=O)CC[C@@H](O)[C@@H]2C`, for which the Potency result in test [1], in test [2], in test [3], in test [4] and in test [5] was “inactive” in each case.

As to `C=C1CCC2C(C)(C)CC(O)CC2(C)C1CCC(C)CCOC(=O)CCC(=O)O` (stereo not given), the Potency result in test [1], in test [2], in test [3], in test [4] and in test [5] was “inactive” in each case.

Consider `Cc1nc2ccccc2c(-c2ccc3c4c(ccnc24)CCO3)c1[C@H](OC(C)(C)C)C(=O)O`, for which the Potency entry in test [1], in test [2], in test [3], in test [4] and in test [5] was “inactive” throughout.

On to `C=C1CC[C@]2(C(=O)O[C@@H]3O[C@H](CO)[C@@H](O)[C@H](O)[C@H]3O)CC[C@]3(C)C(=CCC4[C@@]5(C)C[C@H](O)[C@@H](O[C@@H]6O[C@H](C(=O)O)[C@@H](O)[C@H](O)[C@H]6O)[C@](C)(C=O)C5CC[C@]43C)C2C1` (stereo not given in full), for which the Potency entry in test [1] and in test [2] was “inactive” throughout. In addition, the outcome in test [3] was “inactive [at 11.6 µM]”. Further, in test [4], the activity change, negative = thiol reactive was 113% [at 11.5 µM]. For the same compound, in test [5], the activity, negative = inhibition was 1.82% [at 11.6 µM].

As to `C/C=C1/CC2C(=O)Nc3cc(O)c(OC)cc3C(=O)N2C1` (stereo not given), the Potency entry in test [1], in test [2], in test [3] and in test [5] was “inactive” in each case. Also, the Potency in test [4] was 13.1 µM (active).

In the case of `CNc1nc(C)nc(N[C@H]2CCC[C@@H](C(=O)NCc3ccc(C#N)cc3C(F)(F)F)C2)n1`, the Potency entry in test [1], in test [2], in test [3], in test [4] and in test [5] was “inactive” throughout.

In the case of `C[C@@H]1O[C@@H](O[C@H]2[C@H](OC(=O)[C@]34CCC(C)(C)C[C@H]3C3=CCC5[C@@]6(C)C[C@@H](O)[C@@H](O[C@@H]7O[C@H](CO)[C@@H](O)[C@H](O)[C@H]7O)[C@@](C)(CO)C6[C@H](O)C[C@@]5(C)[C@]3(C)CC4)OC[C@H](O)[C@@H]2O)[C@H](O)[C@H](O[C@@H]2OC[C@](O)(CO)[C@H]2O)[C@H]1O[C@@H]1OC[C@@H](O)[C@H](O[C@H]2O[C@H](C)[C@@H](O)[C@H](O)[C@@H]2O)[C@H]1O` (stereo not given in full), the Potency entry in test [1] and in test [2] was “inactive” in each case. In addition, in test [3], the activity change, negative = inhibition is 1.3% [at 11.6 µM]. For the same compound, in test [4], the activity change, negative = thiol reactive was 412% [at 11.5 µM]. In addition, the activity, negative = inhibition in test [5] is 0% [at 11.6 µM].

Source of the values: PubChem BioAssay (NCATS).
